In PubChem BioAssay AID1159580 (chemical genetic matrix, 2015):
“And” between values parts separate entries of the source, which are not always exact repeats. Equal values may be shown once. Screen size: about 5,500 compounds; about 2,000 (36%) were called active. Inconclusive results (about 18%) are left out. Cut-off read from the data, not from the text of the source: active = normalized growth mostly below about 0.91 (no sharp cut-off); inconclusive = no clear call, values can overlap the other calls; inactive = mostly above about 0.92. The list shows a part of the results.

Test: chemical genetic growth profiling, strain panel (AID 1159580);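 note: tested at 20 µM; growth read once vehicle control cultures reached saturation at 30 °C; 1 = growth at the plate median or of vehicle wells; lower values mean less growth of the strain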
Details: S. cerevisiae deletion strains, growth OD

Measured: normalized growth

CC1(C)O[C@H]2CC(=O)OC[C@]23[C@H]2CC[C@@]4(C)[C@H](c5ccoc5)OC(=O)[C@H]5O[C@]54[C@]2(C)C(=O)C[C@@H]13
inactive: locus YAL013W, strain DEP1, hits give low values 1.02 | locus YAL021C, strain ccr4, hits give low values 0.982 | locus YAL026C, strain drs2, hits give low values 0.99 | locus YAL030W, strain snc1, hits give low values 0.98 | locus YBL061C, strain skt5, hits give low values 0.987 | locus YBR009C, strain hhf1, hits give low values 0.968 | locus YBR023C, strain chs3, hits give low values 0.995 | locus YBR171W, strain sec66, hits give low values 0.964 | locus YBR229C, strain ROT2, hits give low values 1.01 | locus YBR231C, strain swc5, hits give low values 1 | locus YBR279W, strain paf1, hits give low values 0.992 | locus YCL011C, strain gbp2, hits give low values 0.98 | locus YCL016C, strain dcc1, hits give low values 0.99 | locus YCL029C, strain bik1, hits give low values 0.976 | locus YCL061C, strain MRC1, hits give low values 0.974 | locus YCL069W, strain vba3, hits give low values 0.969 | locus YCR088W, strain abp1, hits give low values 0.984 | locus YDL005C, strain med2, hits give low values 0.962 | locus YDL035C, strain GPR1, hits give low values 1.02 | locus YDL040C, strain nat1, hits give low values 0.984 | locus YDL074C, strain BRE1, hits give low values 0.992 | locus YDL101C, strain DUN1, hits give low values 0.985 | locus YDL134C, strain PPH21, hits give low values 1.01 | locus YDL185W, strain tfp1, hits give low values 0.962 | locus YDL192W, strain arf1, hits give low values 0.988 | locus YDR001C, strain nth1, hits give low values 0.984 | locus YDR069C, strain doa4, hits give low values 0.989 | locus YDR101C, strain arx1, hits give low values 0.998 | locus YDR137W, strain rgp1, hits give low values 1.01 | locus YDR150W, strain NUM1, hits give low values 0.994 | locus YDR159W, strain sac3, hits give low values 0.99 | locus YDR162C, strain NBP2, hits give low values 1.02 | locus YDR195W, strain ref2 0.967 | locus YDR297W, strain sur2, hits give low values 1.01 | locus YDR318W, strain mcm21, hits give low values 0.994 | locus YDR334W, strain swr1, hits give low values 0.958 | locus YDR335W, strain msn5, hits give low values 0.986 | locus YDR388W, hits give low values 1.01 | locus YDR392W, strain spt3, hits give low values 0.986 | locus YDR502C, strain sam2, hits give low values 0.99 | locus YEL003W, strain gim4, hits give low values 0.981 | locus YEL037C, strain rad23, hits give low values 0.971 | locus YEL061C, strain CIN8 (second series), hits give low values 0.991 | locus YEL061C, strain CIN8, hits give low values 1 | locus YER015W, strain faa2, hits give low values 0.989 | locus YER016W, strain bim1, hits give low values 0.98 | locus YER110C, hits give low values 0.975 | locus YER111C, strain swi4, hits give low values 0.95 | locus YER155C, strain BEM2 (second series), hits give low values 0.952 | locus YER155C, strain BEM2, hits give low values 0.995 | locus YER167W, strain BCK2, hits give low values 1 | locus YFR010W, strain ubp6, hits give low values 0.986 | locus YGL078C, strain dbp3, hits give low values 0.985 | locus YGL086W, strain mad1, hits give low values 0.993 | locus YGL167C, strain pmr1, hits give low values 0.975 | locus YGL173C, strain kem1, hits give low values 0.982 | locus YGL227W, strain vid30, hits give low values 0.987 | locus YGL240W, strain doc1, hits give low values 0.962 | locus YGL248W, strain PDE1, hits give low values 1.02 | locus YGL253W, strain hxk2, hits give low values 1.01 | locus YGR135W, strain pre9, hits give low values 1 | locus YGR229C, strain SMI1, hits give low values 1.04 | locus YGR252W, strain gcn5, hits give low values 1.07 | locus YHR013C, strain ard1, hits give low values 0.95 | locus YHR027C, strain rpn1, hits give low values 0.993 | locus YHR030C, strain SLT2, hits give low values 1 and 1.01 | locus YHR079C, strain IRE1 (second series), hits give low values 0.98 | locus YHR079C, strain IRE1, hits give low values 1.03 | locus YHR094C, strain hxt1, hits give low values 0.984 | locus YHR129C, strain ARP1, hits give low values 1 | locus YHR142W, strain chs7, hits give low values 0.973 | locus YHR200W, strain rpn10, hits give low values 0.987 | locus YIL066C, strain RNR3, hits give low values 1.02 | locus YIL073C, strain SPO22, hits give low values 0.932 | locus YIL125W, strain kgd1, hits give low values 0.997 | locus YIR030C, strain dcg1, hits give low values 0.984 | locus YJL092W, strain hpr5, hits give low values 0.962 | locus YJL095W, strain BCK1 (second series), hits give low values 0.966 | locus YJL095W, strain BCK1, hits give low values 0.985 and 1.03 | locus YJL115W, strain asf1, hits give low values 0.95 | locus YJL129C, strain trk1, hits give low values 0.973 | locus YJL134W, strain LCB3, hits give low values 1 | locus YJL154C, strain vps35, hits give low values 0.975 | locus YJL164C, strain tpk1, hits give low values 0.986 | locus YJL166W, strain qcr8, hits give low values 0.979 | locus YJL168C, strain set2, hits give low values 0.989 | locus YJL187C, strain SWE1 (second series), hits give low values 0.996 | locus YJL187C, strain SWE1, hits give low values 0.967 | locus YJR043C, strain POL32, hits give low values 1.05 | locus YJR066W, strain TOR1, hits give low values 0.946 | locus YJR075W, strain HOC1, hits give low values 0.989 | locus YKL009W, strain mrt4, hits give low values 0.963 | locus YKL068W, hits give low values 0.987 | locus YKL085W, strain MDH1 (second series), hits give low values 0.992 | locus YKL085W, strain MDH1, hits give low values 0.992 | locus YKL160W, strain elf1, hits give low values 1 | locus YKR001C, strain vps1, hits give low values 0.985 | locus YKR026C, strain gcn3, hits give low values 0.998 | locus YKR091W, strain srl3, hits give low values 0.98 | locus YLL001W, strain dnm1, hits give low values 0.959 | locus YLL026W, hits give low values 0.988 | locus YLL041C, strain sdh2, hits give low values 0.97 | locus YLR027C, strain aat2, hits give low values 0.965 | locus YLR039C, strain RIC1, hits give low values 1.01 | locus YLR058C, strain SHM2, hits give low values 1 | locus YLR102C, strain apc9, hits give low values 0.983 | locus YLR113W, strain HOG1, hits give low values 1.04 | locus YLR221C, strain rsa3, hits give low values 1 | locus YLR258W, strain gsy2, hits give low values 0.996 | locus YLR262C, strain YPT6 (second series), hits give low values 1.01 | locus YLR262C, strain YPT6, hits give low values 1 | locus YLR268W, strain sec22, hits give low values 0.961 | locus YLR320W, strain mms22, hits give low values 0.992 | locus YLR330W, strain CHS5, hits give low values 0.998 | locus YLR342W, strain FKS1 (second series), hits give low values 1.07 | locus YLR342W, strain FKS1, hits give low values 0.975 | locus YLR357W, strain rsc2, hits give low values 0.99 | locus YLR370C, strain arc18, hits give low values 0.97 | locus YLR371W, strain rom2, hits give low values 0.98 | locus YLR384C, strain iki3, hits give low values 0.999 | locus YLR418C, strain cdc73, hits give low values 0.994 | locus YML016C, strain PPZ1, hits give low values 1.01 | locus YML032C, strain rad52, hits give low values 1.01 | locus YML120C, strain ndi1, hits give low values 0.969 | locus YML124C, strain tub3, hits give low values 0.99 | locus YMR058W, strain fet3, hits give low values 0.974 | locus YMR078C, strain ctf18, hits give low values 0.982 | locus YMR125W, strain sto1, hits give low values 0.985 | locus YMR129W, hits give low values 0.99 | locus YMR205C, strain PFK2, hits give low values 1.01 | locus YMR223W, strain ubp8, hits give low values 0.994 | locus YMR231W, strain pep5, hits give low values 0.981 | locus YMR263W, strain SAP30, hits give low values 0.985 | locus YMR307W, strain GAS1, hits give low values 1.04 | locus YNL067W, strain RPL9B, hits give low values 0.961 | locus YNL071W, strain lat1, hits give low values 0.995 | locus YNL128W, strain TEP1, hits give low values 0.993 | locus YNL153C, strain GIM3, hits give low values 0.994 | locus YNL183C, strain NPR1, hits give low values 0.934 | locus YNL209W, strain ssb2, hits give low values 0.979 | locus YNL233W, strain BNI4, hits give low values 0.997 | locus YNL248C, strain rpa49, hits give low values 0.979 | locus YNL250W, strain rad50, hits give low values 0.932 | locus YNL271C, strain bni1, hits give low values 0.987 | locus YNL298W, strain CLA4, hits give low values 1 | locus YNL307C, strain MCK1, hits give low values 0.983 | locus YNL322C, strain KRE1 (second series), hits give low values 0.959 | locus YNL322C, strain KRE1, hits give low values 0.997 | locus YNR049C, strain mso1, hits give low values 0.956 | locus YNR052C, strain pop2, hits give low values 0.994 | locus YOL006C, strain TOP1, hits give low values 0.922 | locus YOL012C, strain htz1 0.665 | locus YOL147C, strain pex11, hits give low values 0.998 | locus YOR001W, strain rrp6, hits give low values 0.995 | locus YOR061W, strain CKA2, hits give low values 1.01 | locus YOR069W, strain VPS5, hits give low values 1 | locus YOR070C, strain gyp1, hits give low values 0.992 | locus YOR080W, strain dia2, hits give low values 0.961 | locus YOR083W, strain WHI5, hits give low values 0.975 | locus YOR106W, strain vam3, hits give low values 1.01 | locus YOR136W, strain idh2, hits give low values 0.985 | locus YOR144C, strain elg1, hits give low values 1.01 | locus YOR184W, strain ser1, hits give low values 0.988 | locus YOR231W, strain MKK1, hits give low values 1.04 | locus YOR265W, strain rbl2, hits give low values 0.984 | locus YOR270C, strain vph1, hits give low values 0.988 | locus YOR290C, strain snf2, hits give low values 0.973 | locus YOR316C, strain cot1, hits give low values 0.992 | locus YPL051W, strain arl3, hits give low values 0.986 | locus YPL078C, strain atp4, hits give low values 0.97 | locus YPL106C, strain sse1, hits give low values 0.939 | locus YPL240C, strain hsp82, hits give low values 0.992 | locus YPL256C, strain CLN2, hits give low values 1.01 | locus YPR119W, strain clb2, hits give low values 0.994 | locus YPR141C, strain kar3, hits give low values 0.991 | locus YPR163C, strain tif3, hits give low values 1 | locus YPR167C, strain met16, hits give low values 0.989 | strain wtn01, hits give low values 0.974
active: locus YBR021W, strain FUR4, hits give low values 1.21 [resistant]
